# Experimental data published in PubChem BioAssay AID1159607 (Small Molecule Screening Facility, UW Madison, 2016).
# Values joined by “and” are separate entries in the source; they are usually repeats but may differ in a detail not shown here. Identical values can stand only once. The whole screen tested about 70,000 compounds, of which about 400 (0.57%) were called active. Rule as the data show it: active = FP signal below about 40; inactive = the rest. Many of the other results were omitted from the sample, so actives are more common in it than they were.
# Test system: RMI core complex (RMI1/RMI2) binding to FANCM MM2 peptide, human
# Test: disruptors of RMI1/RMI2 association with MM2 peptide – biochemical, fluorescence polarization, human, primary screen (AID 1159607)
# Details: RMI core complex with F-MM2 peptide, at 33 µM, stronger effect = lower value
row,SMILES,FP signal (polarization)
1,CN1CCc2cc3c(cc2[C@H]1[C@@H]1OC(=O)c2c1ccc1c2OCO1)OCO3,67 (inactive) and 61 (inactive)
2,CC(=O)NBr,53 (inactive)
3,CC12CCC3C(CCC4CC(O)CCC43C)C1C/C(=C\c1ccccc1Cl)C2=O (stereo not given),62 (inactive)
4,CC(=O)O[C@H]1CC[C@@]2(C)C(=CCC3C2CC[C@]2(C)C(=O)CCC32)C1 (stereo not given in full),-6 (active)
5,CC(=O)NS(=O)(=O)c1ccc(NC(=O)c2cccn(Cc3cccc([N+](=O)[O-])c3)c2=O)cc1,51 (inactive)
6,CSC(=NCc1ccccc1Cl)N/C(N)=N/[N+](=O)[O-],58 (inactive)
7,CNC(=O)O/N=C\C(C)(C)SC,58 (inactive)
8,NCC(O)c1ccc(O)cc1 (stereo not given),-18 (active) and 54 (inactive) and 46 (inactive)
9,c1cncc(OCC2=NCCN2)c1,51 (inactive)
10,COc1ccc2c(c1O)-c1cccc3c1[C@@H](C2)N(C)CC3,57 (inactive)
